Results published in the supplement of paper PMC5662767.

tested on: Drosophila S2 cl14 SmoIP sensor cells; assay: normalized SmoIP GFP fluorescence (untreated unstimulated = 0%, untreated Hh-stimulated = 100%); higher = more Smo activation sensor fluorescence; details: stimulation: mock conditioned medium (-Hh); compound concentration: 2 uM; 24 h
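Further: flow cytometry read-out as median GFP intensity of gated cells, compounds added 30 min before Hh-conditioned or mock medium, mock-treated cells serving as unstimulated baseline.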

Row | Structure (SMILES) | normalized SmoIP GFP fluorescence [%]
1 | COc1cc2c(Nc3ccc(NC(=O)c4ccccc4)cc3)ncnc2cc1OCCCN1CCOCC1 | 6.52
2 | C[C@]12CC[C@@H]3c4ccc(O)cc4C[C@@H](CCCCCCCCC[S+]([O-])CCCC(F)(F)C(F)(F)F)[C@H]3[C@@H]1CC[C@@H]2O (some centres not stated) [Fulvestrant] | 12.4
3 | CCOC(=O)[C@H]1O[C@@H]1C(=O)N[C@@H](CC(C)C)C(=O)NCCC(C)C [Aloxistatin] | 3.51
4 | N=C(N)Nc1ccc(C(=O)Oc2ccc3cc(C(=N)N)ccc3c2)cc1 [Nafamostat-mesylate] | 16.2
5 | O=c1cc(-c2cccc3c2Sc2ccccc2S3)oc(N2CCOCC2)c1 | 2.43
6 | O=C(NOC[C@H](O)CO)c1ccc(F)c(F)c1Nc1ccc(I)cc1F | 77.1
7 | CC(C)CCNC(=O)C(CC(C)C)NC(=O)C1OC1C(=O)O (configuration not stated) [loxistatin-acid-e-64c] | 34.9
8 | OC[C@H]1O[C@@H](c2ccc(Cl)c(Cc3ccc(O[C@H]4CCOC4)cc3)c2)[C@H](O)[C@@H](O)[C@@H]1O | -7.78
9 | CCc1cc(Nc2nccc(-c3c(-c4ccc(OC)c(C(=O)Nc5c(F)cccc5F)c4)nc4ccccn34)n2)c(OC)cc1N1CCC(N2CCN(S(C)(=O)=O)CC2)CC1 | 25.3
10 | COc1ccc(S(=O)(=O)N(C(C)=O)c2ccccc2/C=C/c2cc[n+]([O-])cc2)cc1 | 1.03
11 | C=CC[N+]1([C@H]2C[C@H]3[C@@H]4CC[C@H]5C[C@H](O)[C@@H](N6CCOCC6)C[C@]5(C)[C@H]4CC[C@]3(C)[C@H]2OC(C)=O)CCCC1 [Rocuronium-bromide] | 10.2
12 | COc1cc2nccc(Oc3ccc(NC(=O)C4(C(=O)Nc5ccc(F)cc5)CC4)cc3)c2cc1OC | 3.51
13 | C[C@]12CC[C@@H]3c4ccc(O)cc4CC[C@H]3[C@@H]1CCC2=O [Estrone] | 5.12
14 | NC(=O)c1cn(Cc2c(F)cccc2F)nn1 [Rufinamide] | 1.89
15 | Nc1ncn([C@H]2C[C@H](O)[C@@H](CO)O2)c(=O)n1 [Decitabine] | 25.6
16 | CCOc1ccn(-c2ccc(F)cc2)c(=O)c1C(=O)Nc1ccc(Oc2ccnc(N)c2Cl)c(F)c1 | -5.22
17 | CCOC(=O)N1CCC(=C2c3ccc(Cl)cc3CCc3cccnc32)CC1 [Loratadine] | 11
18 | CN(C)CCc1c[nH]c2ccc(Cn3cncn3)cc12 [Rizatriptan-Benzoate(Maxalt)] | -0.265
19 | C[C@]12C=CC(=O)N[C@@H]1CC[C@@H]1[C@@H]2CC[C@]2(C)[C@@H](C(=O)Nc3cc(C(F)(F)F)ccc3C(F)(F)F)CC[C@@H]12 [Dutasteride] | 4.26

Row | Structure (SMILES) | normalized SmoIP GFP fluorescence [%]
20 | C[C@H](NCc1ccc(OCc2cccc(F)c2)cc1)C(N)=O [Safinamide-mesilate] | 4.04
21 | CN(C)C(=O)c1ccc(S(=O)(=O)c2ccc(NC(=O)[C@@](C)(O)C(F)(F)F)c(Cl)c2)cc1 | -2.1
22 | COc1c(C)c2c(c(O)c1C/C=C(\C)CCC(=O)OCCN1CCOCC1)C(=O)OC2 [Mycophenolate-mofetil-(CellCept)] | 5.98
23 | Clc1ccc(C2(c3ccc(-c4cn[nH]c4)cc3)CCNCC2)cc1 | 17.1
24 | O=C(Nc1c[nH]nc1-c1nc2ccc(CN3CCOCC3)cc2[nH]1)NC1CC1 | 94.8
25 | N#CC(=C(/N)Sc1ccccc1N)/C(C#N)=C(/N)Sc1ccccc1N | 23.1
26 | COc1cc(Nc2ncc(F)c(Nc3ccc4c(n3)NC(=O)C(C)(C)O4)n2)cc(OC)c1OC [R406(free-base)] | 9.32
27 | NC(=S)N/N=C/c1ncccc1N [triapine] | -3.71
28 | CCOc1cc(CC(=O)N[C@@H](CC(C)C)c2ccccc2N2CCCCC2)ccc1C(=O)O [Repaglinide] | 6.52
29 | Cc1[nH]c2ccccc2c1CCNCc1ccc(/C=C/C(=O)NO)cc1 | 81.3
30 | COc1ccc2cc(-c3nc(-c4ccc([S+](C)[O-])cc4)[nH]c3-c3ccncc3)ccc2c1 (configuration not stated) [Tie2-kinase-inhibitor] | 21.9
31 | Cc1cc(NC(=O)Nc2ccc(N(C)C)cc2)c2cc(F)cc(F)c2n1 | 24.9
32 | COc1cc2/c(=N/c3ccc(Br)cc3F)nc[nH]c2cc1OCC1CCN(C)CC1 [Vandetanib] | 60.9
33 | Cc1ccc(-n2nc(C(C)(C)C)cc2NC(=O)Nc2ccc(OCCN3CCOCC3)c3ccccc23)cc1 [BIRB-796-(Doramapimod)] | 72.2
34 | O=C(c1cc(Cc2n[nH]c(=O)c3ccccc23)ccc1F)N1CCN(C(=O)C2CC2)CC1 [AZD2281(Olaparib)] | 1.35
35 | Nc1ccc(C(=O)Nc2cccc(-c3nc(N4CCOCC4)c4oc5ncccc5c4n3)c2)cn1 | 5.45
36 | C=CC(=O)Nc1cccc(Sc2nc(Nc3ccc(N4CCN(C)CC4)cc3)ncc2Cl)c1 | 36.2
37 | COC(=O)N[C@H](C(=O)N[C@@H](Cc1ccccc1)[C@@H](O)CN(Cc1ccc(-c2ccccn2)cc1)NC(=O)[C@@H](NC(=O)OC)C(C)(C)C)C(C)(C)C [Atazanavir] | -0.0496
